Assay outcomes as filed in PubChem BioAssay.
USP7 inh: blocks human USP7 ubiquitin-rhodamine cleavage; Q93009; purified USP7, Ub-rhodamine cleavage fluorescence; inhibition, % at 20 µM; hit rate 0.3% among 47,000
UCHL1 inh: human UCHL1 deubiquitinase inhibition; inhibition, % at 20 µM; hit rate 0.2% among 47,000; purified UCHL1, Ub-rhodamine cleavage fluorescence
USP10 block: blocks human USP10 ubiquitin-rhodamine cleavage; Q14694; purified USP10, Ub-rhodamine fluorescence, 60 min; inhibition, % at 20 µM; hit rate 1.1% among 47,000
USP17 block: human USP17-like deubiquitinase inhibition; hit rate 6.5% among 47,000; purified USP17, Ub-rhodamine cleavage fluorescence, 3 h; inhibition, % at 50 µM
USP8 inh: human USP8 deubiquitinase inhibition | inhibition, % at 20 µM | purified USP8, Ub-rhodamine cleavage fluorescence, 30 min | P40818 | hit rate 4.2% among 47,000
Target sequence (P40818 whole entry, looked up): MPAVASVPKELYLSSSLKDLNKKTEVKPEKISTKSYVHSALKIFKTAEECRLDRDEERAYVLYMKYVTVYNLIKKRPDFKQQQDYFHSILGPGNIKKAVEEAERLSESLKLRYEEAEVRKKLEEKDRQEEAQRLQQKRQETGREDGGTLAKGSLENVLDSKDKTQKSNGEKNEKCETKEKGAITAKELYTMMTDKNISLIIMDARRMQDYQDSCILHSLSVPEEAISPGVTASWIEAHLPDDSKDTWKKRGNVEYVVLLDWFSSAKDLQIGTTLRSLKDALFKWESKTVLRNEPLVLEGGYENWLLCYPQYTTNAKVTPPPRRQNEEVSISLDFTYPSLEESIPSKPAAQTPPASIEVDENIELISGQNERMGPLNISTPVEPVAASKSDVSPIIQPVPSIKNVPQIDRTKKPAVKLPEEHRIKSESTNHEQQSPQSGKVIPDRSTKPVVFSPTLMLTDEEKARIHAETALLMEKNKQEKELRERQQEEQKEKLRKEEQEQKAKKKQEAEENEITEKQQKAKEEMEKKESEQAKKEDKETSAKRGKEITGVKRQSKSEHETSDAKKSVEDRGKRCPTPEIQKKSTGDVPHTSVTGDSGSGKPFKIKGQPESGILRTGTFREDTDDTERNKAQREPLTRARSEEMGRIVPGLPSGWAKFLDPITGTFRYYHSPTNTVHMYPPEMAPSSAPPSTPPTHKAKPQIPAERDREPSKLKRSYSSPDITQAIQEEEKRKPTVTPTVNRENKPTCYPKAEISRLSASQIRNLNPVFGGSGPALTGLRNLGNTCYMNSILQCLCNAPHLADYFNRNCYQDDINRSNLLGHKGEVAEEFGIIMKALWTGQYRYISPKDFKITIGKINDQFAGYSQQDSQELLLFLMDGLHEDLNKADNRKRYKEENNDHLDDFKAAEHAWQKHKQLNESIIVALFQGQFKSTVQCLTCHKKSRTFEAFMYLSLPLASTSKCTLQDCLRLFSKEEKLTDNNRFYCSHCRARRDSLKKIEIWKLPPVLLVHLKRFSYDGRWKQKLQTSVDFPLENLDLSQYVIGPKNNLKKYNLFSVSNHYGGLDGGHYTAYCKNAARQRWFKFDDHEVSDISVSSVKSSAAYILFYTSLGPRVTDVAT
OTUD3 block: human OTUD3 deubiquitinase inhibition; purified OTUD3, Ub-rhodamine fluorescence, 2 h; hit rate 0.7% among 47,000; Q5T2D3; inhibition, % at 25 µM
Hits are given with their value; 0 = inactive; - = no result shown. The list is not random: actives were taken first. Their share in the collection is about 9.2%. Rule as the data show it: active = inhibition above about 30%; inactive = the rest.

SMILES	USP7 inh	UCHL1 inh	USP10 block	USP17 block	USP8 inh	OTUD3 block
CN1CCc2c(C#N)c(NCc3cccnc3)n3cnnc3c2C1	0	0	0	0	0	0
O=C(COc1ccc(Cl)cc1Cl)Nc1ccc2sccc2c1	0	0	0	41.5	0	0
Cc1c(C)n(-c2ccc(Br)cn2)c2ncn(Cc3ccccc3)c(=N)c12	0	0	0	0	44	0
O=C(OCC(=O)N1CCc2ccccc21)c1cc([N+](=O)[O-])ccc1NCCO	0	0	0	60.3	0	0
COc1ccc2nc(N3CCN(C(=O)C4CCCCC4)CC3)sc2c1	0	0	0	0	0	0
COc1ccc(-c2c(C)c(C(=O)c3ccco3)n3ccc4cc(OC)c(OC)cc4c23)cc1OC	0	0	0	0	68	0
CCN(c1ccccc1)S(=O)(=O)c1cc(C(=O)Nc2nc3ccc(OC)cc3s2)c(Cl)cc1Cl	0	0	0	0	0	0
Cn1nc(C(=O)N2CCOCC2)c2c1CN(Cc1ccccc1)CC2	0	0	0	0	0	0
CCc1ccc(CN(C)C(=O)c2ccc(NS(=O)(=O)c3ccc(F)c(F)c3)cc2)cc1	0	0	38	0	0	0
COc1ccc(C(=O)Nc2sc3c(c2C(=O)NCc2cccnc2)CCCC3)cc1	0	0	0	66	0	40
CCc1cccc(C)c1NC(=O)Nc1ccc(N2CCCCC2)cc1	0	0	0	0	0	0
COc1cccc(-c2ocnc2C(=O)Nc2cc(C)ccc2C)c1	0	0	0	0	0	0
CC(C)(C)c1ccc(C2CC(=O)C3=C(C2)Nc2ccccc2N(C(=O)CCC(=O)O)C3c2cccc([N+](=O)[O-])c2)cc1 (configuration not stated)	0	0	32.7	0	0	0
Cc1nn(C)cc1S(=O)(=O)Nc1cnn(Cc2cccc3ccccc23)c1	0	0	0	0	85.9	0
Cc1cc(Nc2ccc(C)c(F)c2)c2ccccc2n1	0	0	0	0	0	0
CC1=C(CO)C(=O)O[C@@H]([C@@H](C)[C@H]2CC[C@H]3[C@@H]4C[C@H]5O[C@]56[C@@H](O)C=CC(=O)[C@]6(C)[C@H]4CC[C@]23C)C1	0	0	0	72.1	0	0
O=C(COC(=O)c1ccc(NS(=O)(=O)c2ccc(F)c(F)c2)cc1)Nc1ccc(OCc2ccccc2)cc1	0	0	53	0	0	0
CC(=O)Nc1cccc(NC(=O)c2nc3ccccc3n(C)c2=O)c1	0	0	0	0	0	0
O=C(NCc1ccco1)C(=O)Nc1ccc(F)c(Cl)c1	0	0	0	35	0	0
O=C(c1ccc2cc[nH]c2c1)N1CCC(Nc2cccnc2)C1 (configuration not stated)	0	0	0	68	83	55
O=C(COc1cccc(-n2cnnn2)c1)Nc1ccc2c(c1)OCCO2	0	0	0	0	0	0
CC(=O)Nc1cc(C(=O)NCCN2CCCCC2)c2ccc(C)nc2c1	0	0	0	0	0	0
O=C(COc1ccc(Cl)cc1Cl)Nc1noc2ccccc12	-	0	0	39.5	0	0
O=C(C1CCN(c2nc3ccc(-c4cncnc4)nc3s2)CC1)N1CCCC1	0	0	0	0	0	0
O=c1c(NCCCN2CCCC2)nc2ccncc2n1Cc1ccccc1	0	0	0	58.1	0	0
SMILES	USP7 inh	UCHL1 inh	USP10 block	USP17 block	USP8 inh	OTUD3 block
Cc1ccccc1Cn1ccc(NS(=O)(=O)c2cn(C)nc2C)n1	0	0	0	0	0	0
CCn1nnc2cc(-c3noc(CNC(=O)c4cccs4)n3)ccc21	0	0	0	0	0	0
Cc1nc(-c2ccc(-c3noc(-c4ccnn4C)n3)cc2)cs1	0	0	0	33	0	0
CCOC(=O)c1ccc(NC(=O)CSc2nnc(CNC(=O)c3ccccc3F)o2)cc1	0	0	0	0	0	0
CCc1cccc2c(C(=O)COc3ccc(C#N)cc3)c[nH]c12	0	0	0	42.9	81.8	32.1
O=C(OCc1ccc(F)cc1)c1ccc2ccccc2n1	0	0	0	0	0	0
O=C(Cn1c(COc2ccccc2)nc2ccccc21)Nc1ccc(N2CCOCC2)cc1	0	0	0	0	33.5	0
Cc1ccc(-c2csc3ncn(CCCn4ccnc4)c(=O)c23)cc1	0	0	0	0	0	0
CCOc1ccc(C(=O)N2CCC(Nc3cccnc3)C2)cc1 (configuration not stated)	0	0	0	0	49	0
COc1ccc(-n2nnc(C(=O)Nc3ccc(F)cc3)c2C)cc1	0	0	0	50	0	0
Nc1c(-c2ccccc2)nc2ccccn12	0	0	0	0	0	0
O=C(CSc1nnc2c3ccccc3nc(-c3ccco3)n12)N1CCCc2ccccc21	0	0	48	0	34	0
O=[N+]([O-])c1ccc(-c2nc3ccccn3c2Br)cc1	0	0	0	39	0	0
Cc1ccc(CN2CC[C@H](c3nnc(-c4cccnc4)o3)C2)o1	0	0	0	0	0	0
COc1cc2ccccc2cc1C(=O)Nc1ccccc1-c1nc2ccccc2[nH]1	0	0	0	0	0	0
COc1cccc(-c2ocnc2C(=O)Nc2ccc(C)cc2C)c1	0	0	0	39	0	0
CN(C)CCCN(C(=O)c1cc2ccccc2oc1=O)c1nc2ccc(F)cc2s1	0	0	0	55.4	0	0
O=C(Cn1nc(-c2ccc3c(c2)OCCO3)ccc1=O)Nc1ccc(Oc2ccccc2)cc1	0	0	0	31.4	0	0
CCc1nnc(-c2nnc(NCCCN3CCOCC3)c3ccccc23)o1	0	0	0	0	0	0
COc1cccc(NC(=O)C(C)OC(=O)c2ccc(NS(=O)(=O)c3ccc(F)c(F)c3)cc2)c1 (configuration not stated)	0	0	0	0	0	0
CC(=O)c1cccc(-n2c(=O)c(C#N)cc3c(=O)n4cccc(C)c4nc32)c1	0	0	0	0	0	0
O=C(Nc1cccnc1)c1nc2c(s1)CCN(C(=O)c1ccccc1)CC2	0	0	0	0	0	0
COc1ccccc1Cc1nnc(-c2cnc3onc(C4CCCC4)c3c2)o1	0	0	0	0	0	0
Cc1ccc(-c2cc(-c3ccc(F)cc3)[nH]c(=O)c2C#N)cc1	0	0	0	67.3	0	0
COc1ccc(C(=O)N2CCC(Nc3cccnc3)C2)c(OC)n1 (configuration not stated)	0	0	0	0	62	0
N#Cc1c(C(F)(F)F)cc(-c2ccccc2)nc1N1CCOCC1	0	0	0	30	0	0
